Laboratory results published in the supplement of paper PMC3842684.

Tests used:
[1] = test system: P. falciparum NF54-pfs16-GFP early (I-III) stage gametocytes; assay: relative % inhibition of viable gametocyte number; higher = more gametocytocidal; conditions: stage: early (I-III) gametocyte, incubation 72 h
Procedure, shortened: (§1)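 Magnet-isolated NF54 pfs16-GFP gametocytes at early (I/IIa, day 2) or late (day 8) stage were exposed to compound at 5 or 0.5 µM for 72 h at 37°C, 5% CO2, 5% O2, at 10% parasitaemia and 0.1% haematocrit. Elongated GFP objects with MitoTracker Red signal above cut-off were counted as viable by confocal imaging. Relative inhibition was normalised to in-plate vehicle and positive-control wells.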

[2] = test system: P. falciparum NF54-pfs16-GFP late (IV-V) stage gametocytes; assay: as above; conditions: stage: late (IV-V) gametocyte, incubation 72 h
Procedure, shortened: as §1

SMILES | relative % inhibition ([1]; 0.5 µM) [%] | relative % inhibition ([1]; 5 µM) [%] | relative % inhibition ([2]; 0.5 µM) [%] | relative % inhibition ([2]; 5 µM) [%]
COc1ccccc1CNC(=O)CCn1c(=O)[nH]c2ccccc2c1=O | 27.4 | 28.5 | -5.22 | 2.14
CCCCNc1nc(NC(C)(C)C)nc(NC(C)(C)C)n1 | -7.87 | 40.6 | 31.7 | 43.5
N=c1n(CCN2CCCCC2)c2ccccc2n1CC(=O)c1ccc(Cl)c(Cl)c1 | -10.5 | 76.8 | 55.4 | 96.9
CC(C)CNC(=O)c1c(N)n(CCc2ccccc2F)c2nc3ccccc3nc12 | -1.27 | 3.8 | 3.01 | 8.27
COc1ccc(C=C2SC(Nc3ccc(F)cc3)=NC2=O)c(OC)c1 | 2.18 | 8.91 | 24.9 | 87.9
Cc1ccc(C2CC(C(F)(F)F)n3nc(C(=O)N4CCN(C(c5ccccc5)c5ccccc5)CC4)cc3N2)cc1 (centres undefined) | 3.32 | 13.2 | 17.1 | -7.7
CC1CCCCN1CCCNC(=O)c1ccc2c(c1)sc1nc(-c3ccc(F)cc3)cn12 (centres undefined) | 21.3 | 88.1 | 23.2 | 17.8
CC(C)(C)c1ccc(O)c(CNC2CCCCC2)c1 | 89.9 | 90.6 | 61.1 | 81
COc1cc(C(=O)Nc2nc3c(cc4c5c(cccc53)CC4)s2)cc(OC)c1OC | 5.49 | 13.9 | 12.4 | 5.43
COc1ccccc1N=C1C(=O)c2ccccc2C(O)=C1N1CCCCC1 | 21.8 | 44.6 | -11.2 | 10.5
COc1ccc(-c2cn3c(C(=O)Nc4ccccc4Cl)c(-c4ccccc4)c4c3n2CCCC4)cc1 | 10.5 | 30.9 | 4.28 | 22.5
CSc1ccccc1C(=O)Nc1nc(-c2ccccn2)cs1 | 27.3 | 92.9 | 19.1 | 96.9
Cc1ccc2cc3c(N)c4c(C)ccc(C)c4nc3nc2c1 | 4.09 | 91 | 8.68 | 50.1
CCOC(=O)c1c(C)n(-c2ccccc2)c2ccc(OC(=O)c3cc(OC)c(OC)c(OC)c3)cc12 | 17.7 | -2.44 | -15.1 | -2.38
CC(C)(C)c1ccc2c(c1)CN(Cc1ccc(Cl)cc1)CO2 | 9.71 | 98.4 | 27.3 | 54.6
COc1cccc(C=Cc2nc(=O)c3ccccc3o2)c1OC | -6.76 | -17.9 | 50.6 | 94
